Screens deposited in PubChem by National Center for Advancing Translational Sciences (NCATS).
Sm TGR block: blocks Schistosoma mansoni thioredoxin glutathione reductase; AID 485364; 360,000 compounds, 3% hits; purified TGR, DTNB reduction, TNB absorbance 405 nm; Potency, µM (titrated, usually from 114 µM), hits mostly inhibitors; Q962Y6; further: nearly all actives have a fitted effect of over 60% in size
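Kinetic colorimetric format: TGR-catalysed, NADPH-driven DTNB reduction monitored via TNB absorbance. Enzyme dispensed at 20 nM; compound exposure 15 min at room temperature before reaction start.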
AmpC inh detg: blocks E. coli AmpC beta-lactamase in detergent assay | P00811 | AmpC hydrolysis of nitrocefin, absorbance 480 nm, 0.01% Triton | Potency, µM (doses to about 114 µM), actives largely listed as inhibitors | 370,000 compounds, 0.041% hits; further: nearly all actives have a fitted effect of over 25% in size
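20 mM phosphate pH 7.0 + 0.01% (detergent screen) or 0.0001% Triton X-100; 5.3 nM AmpC reagent; cpd preinc 15 min RT; nitrocefin (800 uM stock) to start; A480 q20 s × 4 min; Activity was normalised to no-enzyme and no-compound control wells.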
RE007 growth inh: less growth of the S. pombe RE007 Vpr strain | S. pombe RE007 Vpr strain, BacTiter-Glo ATP luminescence, 24 h | Potency, µM (top dose mostly 92.2 µM), hits mostly inhibitors | 360,000 compounds, 0.21% hits; active means well fitted falling curve with a large enough effect; inconclusive means small, poorly fitted or top-dose-only effect; inactive means no such curve, though single readings can be large or run the other way; further: nearly all actives have a fitted effect of over 50% in size
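Fission yeast RE007 carrying one integrated HIV-1 vpr copy, seeded at OD 0.01 in PMG+AL medium with 23 nL pinned compound. Grown 24 h at 30 degrees; viability read by BacTiter-Glo luminescence after 5 min.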
FBPA Giardia inh: Giardia lamblia aldolase inhibition. 290,000 compounds, 0.71% hits. purified Giardia FBPA. Potency, µM (top dose mostly 59.6 µM), hits mostly inhibitors. AID 2451. A8B2U2; further: nearly all actives have a fitted effect of over 55% in size
Target sequence (A8B2U2 whole entry, looked up): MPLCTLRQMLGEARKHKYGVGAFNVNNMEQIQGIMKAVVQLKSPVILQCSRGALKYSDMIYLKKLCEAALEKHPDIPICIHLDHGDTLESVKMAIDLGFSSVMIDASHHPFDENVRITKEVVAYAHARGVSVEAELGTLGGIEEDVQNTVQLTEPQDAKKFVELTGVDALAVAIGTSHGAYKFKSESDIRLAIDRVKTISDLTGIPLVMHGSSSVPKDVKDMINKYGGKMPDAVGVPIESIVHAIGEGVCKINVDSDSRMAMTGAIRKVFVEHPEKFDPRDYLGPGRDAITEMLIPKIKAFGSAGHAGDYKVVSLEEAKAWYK
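Giardia FBPA (40 nM reagent) was preincubated 10 min at RT with compound (up to 57.5 uM final), then substrate plus GAPDH/TPI/NAD/arsenate coupling system with diaphorase/resazurin was added; resorufin fluorescence (525/598 nm) was read after 20 min.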
AmpC no deterg: blocks E. coli AmpC beta-lactamase in detergent-free assay; AmpC nitrocefin hydrolysis, absorbance 480 nm, 0.0001% Triton; 330,000 compounds, 0.52% hits; P00811; AID 485341; Potency, µM (series often up to 57.1 µM), most hits filed as inhibitors; further: nearly all actives have a fitted effect of over 20% in size
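AmpC (5.3 nM in the dispensed reagent) in 20 mM phosphate pH 7.0 with 0.01% (detergent screen) or 0.0001% Triton X-100 was preincubated with compounds for 15 min at room temperature. Nitrocefin was then added from an 800 uM solution, and hydrolysis was followed at 480 nm.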
A number is an active result; i = inactive; ? = inconclusive; nt = not tested or not shown. This is a sample that favours compounds with a hit; in the whole collection about 3.4% have one here. Unless noted, the call rests on the fitted dose curve; in most records, active means well fitted curve in the direction sought with a large enough effect; inconclusive means small, poorly fitted or top-dose-only effect, or another doubt; inactive means no such curve, though single readings can be large; an effect the other way counts as inactive or inconclusive.

SMILES	Sm TGR block	AmpC inh detg	RE007 growth inh	FBPA Giardia inh	AmpC no deterg
CC(=C1C(=O)c2ccccc2C1=O)N1CCC(C(N)=O)(N2CCCCC2)CC1	32µM	?	i	i	i
C[C@@H]1ON(C)[C@H]2C[C@H]3c4[nH]c5ccc(-c6ccc7c(c6)OCO7)cc5c4CCN3C[C@@H]12	nt	nt	i	nt	nt
O=C(c1ccc(Cl)cc1)C1C2C(=O)N(c3ccccc3)C(=O)C2C2CCCN21 (stereo not given)	?	i	i	i	i
CCCNC(=O)c1ccc2snnc2c1	i	i	i	i	i
CCS(=O)(=O)c1ncc(N(Cc2ccccc2)Cc2ccco2)c(C(=O)Nc2ccccc2C)n1	i	i	nt	nt	nt
COc1ccc(Nc2nc(Cl)nc(Nc3ccc(OC)cc3)n2)cc1	i	?	i	i	i
O=C(O)c1ccc2c(c1)C(=O)/C(=C\c1ccco1)C2=O	7.1µM	i	i	?	i
Cc1ccc(NCC(=O)N/N=C\c2ccc([N+](=O)[O-])o2)cc1	?	i	i	i	i
CC(=O)Nc1ccc(-n2c(CCC(=O)O)ccc2-c2ccc(Br)cc2)cc1	35µM	i	nt	nt	nt
O=C1CCCN1CCCNC(=S)Nc1ccc(Cl)cc1Cl	89.1µM	i	i	i	i
COc1ccc(S(=O)(=O)NC(C(=O)NCCc2ccccn2)C(C)C)cc1 (stereo not given)	i	i	i	i	i
CCCNC(=S)N1CCC(C(=O)c2ccc(Cl)cc2)CC1	89µM	i	i	i	i
COC(=O)c1ccc(-n2c(C)cc(C(=O)CCl)c2C)cc1	4.5µM	i	25µM	i	i
CCOC(=O)c1cc(OC(=O)c2cccs2)n(-c2ccccc2)n1	40µM	?	i	i	i
O=C(CCNS(=O)(=O)c1cccs1)Nc1nccs1	i	i	i	i	i
Cc1ccc2nc(/C(C#N)=C/c3ccc(-c4cccc([N+](=O)[O-])c4)o3)[nH]c2c1	i	i	i	i	11.2µM
C[n+]1cccc2cccc([O-])c21	50.1µM	i	i	0.446µM	i
O=C(CNC(=O)c1ccco1)Nc1ccc2c(c1)OCCO2	i	?	i	nt	i
O=C(/C=C/c1ccccc1)/C=C/c1ccccc1	25µM	i	?	i	i
O=S(=O)(NC(=S)NC1CCCCC1)c1ccc(Br)cc1	22µM	i	?	i	i
CCOC(=O)C1=C(O)c2ccccc2C(=O)/C1=C\c1ccc(CC)cc1	4.47µM	i	?	7.94µM	i
O=C(C1CCCN(Cc2ccccc2F)C1)N1CCCC1 (stereo not given)	i	i	i	i	i
COc1ccc(C2CC(c3ccc(F)cc3)Nc3nc(N)nn32)cc1 (stereo not given)	i	?	i	i	i
CCC(C)(C)c1ccc(OCCCC[n+]2cccc(C)c2C)c(C(C)(C)CC)c1	i	i	28µM	i	i
Cn1c(SCC(=O)Nc2ccc(F)cc2F)nnc1-c1cccnc1	i	?	i	i	0.32µM
SMILES	Sm TGR block	AmpC inh detg	RE007 growth inh	FBPA Giardia inh	AmpC no deterg
CC(C)[C@H](NC(=O)OC(C)(C)C)c1nnc(S(=O)(=O)Cc2c(F)cccc2Cl)o1	1µM	2µM	i	i	2.51µM
CCCN1C(=O)CC(=O)N=C1SCC(=O)Nc1ccccc1F	nt	nt	i	nt	i
COC(=O)c1ccc(CN(C)S(=O)(=O)c2ccc(C)cc2)o1	i	?	i	i	i
CC(=O)Cc1nsc(NC(=O)c2ccc(Br)o2)n1	i	i	i	i	i
CC(C)CCNC(=O)c1cnn2c(C(F)(F)F)cc(-c3ccco3)nc12	20µM	i	i	i	i
CCC(=O)NC(c1ccc(C)cc1)c1ccc2cccnc2c1O (stereo not given)	i	i	?	i	i
COc1ccc(C(=O)Nc2ccccc2NC(=O)c2ccco2)c(OC)c1	i	i	i	i	i
CCOc1ccc(N2C(=O)C3C4C=CC(CC4)C3C2=O)c([N+](=O)[O-])c1 (stereo not given)	50.1µM	i	i	i	i
CC(=O)c1cccc(N(CC(=O)N2CCCCC2)S(C)(=O)=O)c1	i	i	i	i	i
COc1ccccc1N1CCN(Cc2ccc(Br)o2)CC1	i	i	i	i	i
Cc1ccc2nc(/C(C#N)=C/c3ccc(-c4ccc(F)cc4F)o3)[nH]c2c1	i	i	nt	nt	nt
